Bioassay records from PubChem BioAssay.
Shown is part of a subset that was picked to be rich in hits.
Pf Dd2 inh – blocks in vitro growth of P. falciparum Dd2 | P. falciparum Dd2 growth, SYBR Green, 72 h | Potency, µM (doses to about 28.9 µM), hits mostly inhibitors | hit rate 4.3% among 120,000; active = well fitted inhibition curve with a large enough effect; note: nearly all actives have a fitted effect of over 65% in size
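Readout: SYBR Green fluorescence, 485 nm excitation, 535 nm emission, after ~16 h lysis at 37C. Before that, Dd2-infected red cells (2.5% hematocrit) grew 72 h with compound, 29 uM top final concentration.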
Numbers stand for hits; i = inactive; [ ] = remark or other dose.

SMILES	Pf Dd2 inh
COc1ccc(-c2cn3c(n2)N(C(=O)Cn2ccnc2)CCC3)cc1	i
COc1ccc(-c2nc3c(c(SCC(=O)Nc4ccccc4F)n2)Cc2cc(C)ccc2O3)cc1	i
COCc1ccc2c(c1)c(OC(C)(C)C(=O)NCC1CC1)nn2Cc1ccccc1	4.5µM
COc1ccc(C2c3c(oc4ccc(C)cc4c3=O)C(=O)N2CCCN2CCOCC2)cc1OC (centres undefined)	i
Cc1c(C(=O)Nc2cccc(C(F)(F)F)c2)oc2ccc(S(=O)(=O)N(C)C3CCCCC3)cc12	11µM
CC(=O)N1CCc2sc(C(=O)NCc3cccc(Cl)c3)cc2C1	i
OC1(c2csc(CN3CCOCC3)n2)CCN(C2CCCC2)CC1	i
C#CCOc1ccc(-c2nnc(Nc3ccc(NC(C)=O)cc3)c3ccccc23)cc1	i
O=C(CCc1ccccc1)N1CCc2c([nH]c3ccccc23)C1c1ccc(F)cc1 (centres undefined)	11.2µM
O=C(CN1C(=O)NC2(CCOCC2)C1=O)Nc1ccccc1F	i
Cc1ccc(-c2cc(-c3cccnc3)c3cncn3c2)cn1	i
CC(C)Oc1cccc2c1c(NC(=O)C1CCOCC1)nn2C	i
COC(=O)c1cccc(NC(=S)N[C@H]2CO[C@H]3[C@@H]2OC[C@H]3OC(=O)Nc2cccc(C(F)(F)F)c2)c1	i
O=C(CCc1ccccc1)N1CCC[C@H]1c1nc(-c2ccccc2)no1	i
COc1cccc(CC(=O)NCC(=O)N2CCCCCCNC(=O)CC2c2ccccc2)c1 (centres undefined)	i
CCc1noc(-c2ccn3c(CNC(=O)c4ccncc4)nnc3c2)n1	i
COc1ccc(CNC(=O)c2cc(C3CC3)nc3c2c(C)nn3-c2cccc(Cl)c2C)cc1	i
CCCNc1cc(N2CCC(CCC(=O)N3CCN(c4ccccc4F)CC3)CC2)ncn1	11.2µM
CN1CCN(Cc2c(O)ccc3cc(-c4ccccc4)c(=O)oc23)CC1	10µM
O=C(CN1C(=O)NC(c2ccc(Cl)cc2)C2=C1COC2=O)Nc1cccc(C(F)(F)F)c1 (centres undefined)	i
COc1ccc(C(=O)N2CC(c3nnc(-c4ccc(C)cc4)o3)C3(CCOCC3)C2)cc1 (centres undefined)	i
CCc1nc2c(c(-c3ccc(OC)cc3)n1)CCN([S+](=O)([O-])c1c(C)noc1C)CC2	i
Cc1nc2cccnc2n1CC1CCCN(C(=O)Nc2cccc(C(F)(F)F)c2)C1 (centres undefined)	11µM
COCCCNC(=O)CCCN1C(=O)COc2ccc(C(=O)COc3cccc(C)c3C)cc21	i
Cc1ccn2c(Nc3ccc4c(c3)OCCO4)c(-c3ccc(Cl)s3)nc2c1	i
SMILES	Pf Dd2 inh
COc1ccc(-c2noc(C(=O)O)c2[C@@H](C)NC(=O)c2cc(C)n(C)n2)cc1	3.2µM
CN1CCN(C(=O)[C@@H]2CCC[C@@H](NC(=O)c3ccc(Cl)cc3)CN(C)C(=O)C2)CC1	i
O=C([C@@H]1C[C@H](Oc2cccnc2)CN1C(=O)Nc1ccccc1F)N1CCCC1	i
C[C@]1(O)CCN(C(=O)c2ccc(N3CCOCC3)cc2)C[C@@H]1O	i
O=C(NC[C@H]1O[C@H](Cc2cc(-c3ccccc3)on2)CC[C@@H]1O)c1ccncc1	i
CC1=C[C@@H](CNC(=O)CC(C)(C)CC(=O)O)[C@H](C(C)C)C[C@H]1Cc1nc2ccccc2[nH]1	i
COc1ccc([C@H]2C[C@@H](O)[C@@H](O)[C@@H]2NS(=O)(=O)c2cccc(C#N)c2)cc1	i
CC(C)Oc1cccc2c1c(NC(=O)C1CCCO1)nn2Cc1ccccc1 (centres undefined)	i
COc1ccc(-c2noc([C@@H]3CCCN3C(=O)c3ccc(C(C)(C)C)cc3)n2)cc1	i
O=C(C[C@@H]1CCNC[C@@H]1Cc1cc(COc2ccccc2)on1)NC1CCCCC1	i
CS(=O)(=O)N(C1CCOCC1)C1CN(C(=O)c2ccccn2)C1	i
COc1ccc(NC(=O)c2ccco2)cc1NC(=O)c1c(OC)cccc1OC	i
CCNC(=O)N1CCC2(CC1)CC(N(C(=O)c1ccccc1)C1CC1)CCO2 (centres undefined)	i
CS(=O)(=O)N1C[C@H]2CCN(C(=O)c3ncccc3F)C[C@H]21	i
CCNc1nc2c(c(=O)[nH]c(=O)n2C)n1CC(O)COc1ccc(Cl)cc1Cl (centres undefined)	i
COc1cccc(-c2noc(-c3ccc(NCCCSC)nc3)n2)c1OC	i
CN(C)c1ccc(CN2CC(Oc3ccc4c(c3)OCO4)C2)cc1	i
Cc1ccc(C(=O)N2CCc3nc(-c4ccccc4)nc(-c4ccc(Cl)cc4)c3C2)cc1	10µM
CC(Cc1ccncc1)Nc1nccc(-c2cnn(-c3ccccc3)c2)n1 (centres undefined)	8.9µM
COc1cc(CN2CCN(S(=O)(=O)c3ccccc3)CC2)cc(OC)c1O	i
O=C(NCCc1noc(C2CC2)n1)Nc1cccc(C(F)(F)F)c1	i
Cc1cccc(C(=O)N2CCCN(C(=O)C3CC3)C(c3ccccc3)CC(=O)NCC2)c1 (centres undefined)	i
CC(C)Cc1ccc(S(=O)(=O)N2CCCC(Cn3cnc4cccnc43)C2)cc1 (centres undefined)	i
CC(=O)N[C@H]1C[C@@H](Cc2cc(CN(C)c3ccccc3)on2)C1(C)C	i
COc1ccc(C(=O)NC(C(=O)N2CCCCC2)C2CCN(C(=O)C3CC3)CC2)cc1 (centres undefined)	i
SMILES	Pf Dd2 inh
COc1ccc(-c2nn3c(=O)cc(CN4CCN(C(=O)/C=C/c5ccccc5)CC4)nc3s2)cc1	i
COc1ccc(C2CC(=O)c3c([nH]c(C(=O)OCc4ccccc4)c3C)C2)cc1 (centres undefined)	i
O=C1NCCCCCN(S(=O)(=O)c2cccs2)[C@H]2CCCC[C@@H]12	i
CCOC(=O)C[C@@H]1C[C@@H](C(C)C)[C@H](CNS(=O)(=O)c2ccccc2)C=C1C	i
COc1cccc(-c2noc(-c3ccc(NCCn4cccn4)nc3)n2)c1OC	13µM
O=C(c1ccccn1)N1C[C@@H]2OCC(=O)N(CC3CCCCC3)[C@@H]2C1	i
CCN1CCCC2(Cc3ccccc3CN(C(=O)CCCC(=O)O)C2)C1 (centres undefined)	i
CCOC(=O)C1(Cc2ccccc2Cl)CCN(C(=O)c2ccsc2)CC1	i
CN(CC[C@H]1CN(C(=O)c2ccnc(Cl)c2)CC[C@H]1CC(=O)O)c1ccccc1	i
CC(C)Cc1ccc(S(=O)(=O)N(C)CC2CCOCC2)cc1	i
CC(C)c1noc(-c2cn(C3CCN(C(=O)c4ccc(Cl)cc4)C3)nn2)n1 (centres undefined)	i
CCOc1cc(C(=O)Nc2ccc3nc(Nc4cccc(Cl)c4)cc(C)c3c2)cc(OCC)c1OCC	2µM
COc1ccc(C2=NOC3(CCN(Cc4ccc(F)cc4)C3)C2)cc1 (centres undefined)	4µM
COC1CCN(S(=O)(=O)N2CCCC(C)(c3ccccc3)C2)CC1 (centres undefined)	i
O=C1c2ccccc2CN1C1CCN(CC2CC2)CC1	i
O=C1CCC(C(=O)N2CCOCC2)CN1CCCc1ccccc1 (centres undefined)	i
O=C(Cc1cccc(F)c1)N1CCC2(CC1)NC(=O)N(c1ccccc1Cl)N2	i
COC(=O)c1ccc2c(c1)nc1n2[C@@H](CNC(C)=O)COC1	i
CCN(CC)CCNC(=O)c1ccc2c(=O)n3nc(Nc4cccc(Cl)c4C)sc3nc2c1	5.6µM
COc1cc2nc(Nc3ccc(F)cc3)nc(N)c2cc1OC	2.51µM
CN1C(=O)CCC2(CNC(=O)NC3CCCC3)CCC=C12 (centres undefined)	i
